# Screens as filed in PubChem BioAssay.
# An excerpt weighted towards active compounds, which were near 10% of everything screened.
# GPT2 inh = GPT2 alanine aminotransferase inhibition. hit rate 0.25% among 100,000. Q8TD30. Potency, µM (doses to about 57.7 µM), most hits filed as inhibitors. AID 1671188. Recombinant GPT2, coupled pyruvate oxidase/HRP Amplex Red fluorescence; further: nearly all actives have a fitted effect of over 60% in size
# Target sequence (Q8TD30 whole entry, looked up): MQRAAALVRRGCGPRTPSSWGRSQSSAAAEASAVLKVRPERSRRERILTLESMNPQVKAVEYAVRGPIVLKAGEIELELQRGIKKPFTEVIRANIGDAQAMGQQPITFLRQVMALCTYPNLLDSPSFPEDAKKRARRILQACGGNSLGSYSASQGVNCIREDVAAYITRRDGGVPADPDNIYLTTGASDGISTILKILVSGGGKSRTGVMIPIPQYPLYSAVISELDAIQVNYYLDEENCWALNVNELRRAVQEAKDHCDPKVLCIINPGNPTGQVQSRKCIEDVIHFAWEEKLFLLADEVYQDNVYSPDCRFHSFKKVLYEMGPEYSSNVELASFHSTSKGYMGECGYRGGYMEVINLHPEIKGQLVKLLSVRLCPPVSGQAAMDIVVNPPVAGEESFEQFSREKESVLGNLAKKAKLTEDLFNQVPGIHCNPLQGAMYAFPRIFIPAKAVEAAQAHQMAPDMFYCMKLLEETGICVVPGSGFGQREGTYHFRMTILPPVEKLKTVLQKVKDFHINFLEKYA
#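 Fluorescence of coupled pyruvate oxidase/HRP/Amplex Red system (50uM Amplex, 30 min, dark) reports pyruvate formed by GPT2. Enzyme reaction: 10ng/uL GPT2, 2mM L-alanine, 250uM a-KG, 30 min room temperature, pH 7.5; 50uM AOA control.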
# HEK cytotox = kills HEK 293 cells | AID 1345083 | Potency, µM (series often up to 115 µM), actives largely listed as inhibitors | hit rate 6.6% among 94,000 | HEK 293 viability, ATP luminescence (CellTiter-Glo), 48-72 h; further: nearly all actives have a fitted effect of over 60% in size
#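 ATP-coupled CellTiter-Glo luminescence served as viability read-out, recorded 10 min after reagent addition at room temperature. HEK 293 cells, 250 cells/well, had been incubated with pintool-transferred compound for 48 or 72 hr at 37 degree Celsius.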
# NPR1 antag = human Npr1 receptor antagonism; P16066; HEK293 hNpr1 GloSensor cGMP, ANP-stimulated luminescence; Potency, µM (highest dose often 46.3 µM), hits mostly inhibitors; hit rate 1.6% among 76,000; calls by dose curve; further: nearly all actives have a fitted effect of over 60% in size
#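 Compound pre-incubated 30 min at room temperature on GloSensor-loaded HEK293 cells stably carrying hNpr1 and the pGS-40F cGMP biosensor. Stimulation uses hNppA at 0.1 nM final; luminescence is taken at baseline and 20 min post-agonist.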
# NIH3T3 tox = cytotoxic compounds in NIH 3T3 cells | NIH 3T3 viability, CellTiter-Glo ATP luminescence, 48-72 h | Potency, µM (titrated, usually from 96.7 µM), most hits filed as inhibitors | hit rate 4.3% among 94,000 | AID 1345082; further: nearly all actives have a fitted effect of over 55% in size
#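 Luminescent ATP readout (CellTiter-Glo, 10 min RT) after 48 or 72 hr compound exposure of NIH 3T3 cells seeded at 400 cells/well in 1536-well format; quantitative HTS.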
# Luciferase inh = blocks purified firefly luciferase enzyme activity; P08659; purified P. pyralis luciferase, luminescence, biochemical; Potency, µM (highest dose often 115 µM), hits mostly inhibitors; hit rate 2.5% among 76,000; AID 1347043; further: nearly all actives have a fitted effect of over 65% in size
#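 Purified P. pyralis luciferase (10nM final) in 50mM Tris acetate pH 7.5, 10mM Mg acetate, 0.01% Tween-20, 0.05% BSA with 10uM D-luciferin and 10uM ATP. Compounds titrated qHTS. Luminescence imaged on CCD.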
# NPR1 antag cnf = hNpr1 antagonism, confirmation assay; shares compounds with NPR1 antag; HEK293 hNpr1 cGMP GloSensor luminescence, ANP-stimulated; Potency, µM (top dose mostly 57.6 µM), most hits filed as inhibitors; hit rate 76% among 1,400; AID 1347044; calls by dose curve; further: nearly all actives have a fitted effect of over 70% in size
# Npr2 selectivity = hNpr2 antagonism, selectivity versus Npr1 | shares compounds with NPR1 antag | HEK293 hNpr2 GloSensor cGMP luminescence, CNP-stimulated | Potency, µM (doses to about 57.6 µM), most hits filed as inhibitors | hit rate 67% among 1,400 | AID 1347046; calls by dose curve; further: nearly all actives have a fitted effect of over 70% in size
# FLuc counter = inhibits firefly luciferase, false Npr1 antagonist flag; shares compounds with NPR1 antag; purified FLuc enzyme, luminescence, Km substrate; Potency, µM (top dose mostly 57.6 µM), most hits filed as inhibitors; hit rate 0.7% among 1,400
# GloSensor cGMP = control cell line activity, Npr1 antagonist counter-screen; HEK293 GloSensor cGMP, SNP-stimulated, luminescence; shares compounds with NPR1 antag; hit rate 69% among 1,400; Potency, µM (doses to about 57.6 µM), actives largely listed as inhibitors; calls by dose curve; further: nearly all actives have a fitted effect of over 70% in size
# Hits are given with their value; 0 = inactive; ? = inconclusive; - = no result shown; ! = repeats disagree. Unless noted, the call rests on the fitted dose curve; in most records, active means well fitted curve in the direction sought with a large enough effect; inconclusive means small, poorly fitted or top-dose-only effect, or another doubt; inactive means no such curve, though single readings can be large; an effect the other way counts as inactive or inconclusive.
SMILES,GPT2 inh,HEK cytotox,NPR1 antag,NIH3T3 tox,Luciferase inh,NPR1 antag cnf,Npr2 selectivity,FLuc counter,GloSensor cGMP
Cc1ccc(C(=O)N[C@H]2CO[C@H]3[C@@H]2OC[C@@H]3n2nnnc2Oc2ccccc2)cc1,0,?,8.9µM,?,0,11µM,16µM,0,9.9µM
O=C1Nc2ccc(-c3ccc(Cl)cc3)cc2C(=O)N2CC[C@H](NS(=O)(=O)c3cccs3)C[C@@H]12,0,?,0,?,0,-,-,-,-
Cc1cc(C(=O)NC(C)c2cnc(N3CCCCCCC3)nc2C)n[nH]1 (stereo unspecified),0,?,10µM,?,0,22µM,24µM,0,22µM
CCOc1ccc(C(=O)N2CCC(Cc3nc(-c4ccc(OC)cc4)no3)CC2)cc1OCC,0,40µM,6.3µM,?,0,11µM,15µM,0,9.7µM
CCCC1=Nc2cc(C(=O)NCCc3ccc(OC)c(OC)c3)ccc2Sc2ccccc21,0,?,?,?,0,?,?,0,?
CC(C)c1ccc(CN2CCC3(CC2)OCCN(c2ccc(F)cc2)C3=O)cc1,0,?,22µM,?,0,35µM,31µM,0,35µM
Cc1cc(=O)n(CC(=O)Nc2ccc(C)c(C)c2)c(N2CCC(C)CC2)n1,0,?,0,?,0,-,-,-,-
CS(=O)(=O)N1CCc2ccc(C(=O)Nc3ccc(Oc4ccccc4)cc3)cc21,0,?,1.6µM,0,0,2.7µM,3.4µM,0,2.4µM
CNc1nccc(N2CCC(CC(=O)N3CCN(c4ccccc4C)CC3)CC2)n1,0,28µM,?,45µM,0,?,?,0,?
CCn1ncc(N2CCCC(CC(=O)NCc3ccc(C)cc3)C2)cc1=O (stereo unspecified),0,?,0,0,0,-,-,-,-
CCOc1cc2c(cn1)NCCN(Cc1ccncc1Cl)C2,0,?,35µM,?,0,31µM,?,0,40µM
CCOc1ccc(C(=O)N2CCN(c3cc(-c4ccc(Cl)cc4)[nH]n3)CC2)cc1,0,?,12.6µM,?,0,21.7µM,19.3µM,0,15.3µM
COc1ccc(-c2noc(C(=O)O)c2[C@@H](C)NC(=O)c2cccn2C)cc1,0,0,0,0,0,-,-,-,-
COc1ccc(C(=O)Nc2ccc(-c3noc([C@@H]4CCCN4Cc4ccc(OC(F)(F)F)cc4)n3)cn2)cc1,0,?,11µM,?,0,12µM,11µM,0,11µM
O=C(Nc1ccc(Oc2ccccc2)cc1)N[C@H]1CO[C@H]2[C@@H]1OC[C@@H]2n1nnnc1Oc1ccc(-n2ccnc2)cc1,0,40µM,11µM,?,0,22µM,22µM,0,17µM
O=C(Nc1cc(F)cc(C(F)(F)F)c1)N1CCCOC(Cn2cccn2)C1 (stereo unspecified),0,?,13µM,?,0,22µM,22µM,0,19µM
O=C(Nc1cncnc1)C1CCN(c2nc3ncccc3o2)CC1,0,0,-,0,-,-,-,-,-
O=C(NCc1cccc(Cl)c1)c1ccc2nnc(C3CCOCC3)n2c1,-,0,-,0,-,-,-,-,-
Cc1cc(C(=O)N2CC(=O)N(C3CCCCC3)CC(OCc3ccccc3)C2)n(C)n1 (stereo unspecified),0,0,0,0,0,-,-,-,-
O=C(c1c[nH]c(=O)cn1)N1C[C@H](CO)C[C@H](CN2CCOCC2)C1,0,0,0,0,0,-,-,-,-
Cc1ccc(-c2cc(C(=O)NCc3cccc(Cl)c3)c3cnn(C)c3n2)cc1,0,0,-,0,-,-,-,-,-
Cn1nc(C(=O)N2CCCCCC2c2nnc(-c3ccccc3)o2)c2ccccc21 (stereo unspecified),0,?,0,?,0,-,-,-,-
O=C(c1cccc(Cl)c1)N1CC(CNc2cccnc2)C2(C1)CN(c1ccccc1)C2 (stereo unspecified),0,?,0,?,0,-,-,-,-
O=C(NCc1cccc(F)c1)C1CCN(C(=O)c2ccc(-c3cncnc3)cc2)CC1,0,0,-,?,-,-,-,-,-
Cc1ccc(NC(=O)O[C@@H]2CC[C@]3(C)[C@H](CC[C@H]4OC(=O)C[C@H]43)[C@]2(C)CO)cc1,0,0,?,0,0,?,?,0,39.6µM
SMILES,GPT2 inh,HEK cytotox,NPR1 antag,NIH3T3 tox,Luciferase inh,NPR1 antag cnf,Npr2 selectivity,FLuc counter,GloSensor cGMP
O=C(c1ccc(-n2ccnc2)cc1)N1CCC(c2[nH]ncc2-c2ccccc2)CC1,0,0,11µM,?,0,22µM,22µM,0,0
COc1ccc(N2CCN(c3nc(C(=O)NCc4ccc(C)c(C)c4)cs3)CC2)cc1,0,13µM,13µM,?,0,9.7µM,14µM,0,11µM
Cc1ccc(CN2CCc3nc(C(C)C)nc(-c4ccc(O)cc4)c3C2)cc1,?,?,0,?,0,-,-,-,-
COc1ccc(-c2ccc(C(=O)Nc3cccc(Cl)c3)c(Cl)c2)nn1,-,?,-,0,-,-,-,-,-
O=C(CCCc1ccccc1)N1CCC(Cc2nc(-c3ccc(F)cc3)no2)CC1,0,?,7.94µM,?,0,10.9µM,12.2µM,0,10.9µM
Cc1nc(-c2cccc(Cl)c2)n(Cc2cccc(F)c2)c(=O)c1CCO,0,?,0,?,0,-,-,-,-
COC[C@@H]1CN(C(=O)CCn2ccnc2)C[C@H]1c1ccncc1,0,0,0,0,0,-,-,-,-
CC(C)N(C)C(=O)Cn1ncc(N(C)CCc2ccccc2)cc1=O,0,0,0,0,0,-,-,-,-
COc1ccc(C(=O)N2CCC(c3noc(COc4ccc(F)cc4)n3)CC2)cn1,0,?,?,?,0,-,-,-,-
COc1ccc(C(=O)N[C@H]2CO[C@H]3[C@@H]2OC[C@@H]3n2nnnc2Oc2ccc3c(c2)OCO3)cc1,0,?,?,0,0,-,-,-,-
CC1CCC(NC(=O)c2cc(-c3ccc[nH]3)n[nH]2)CC1 (stereo unspecified),0,0,0,0,?,-,-,-,-
Cc1nn2c(c1-c1ccccc1OCc1ccccc1)N(C(=O)CCc1cccnc1)CCC2,0,?,?,?,0,?,?,0,0
COc1ccc(NC(=O)c2cc3n(n2)CC(c2ccc(Br)cc2)OC3)cc1OC (stereo unspecified),0,44.7µM,?,?,0,?,0,0,?
CC(C)OC(=O)N1CCC(COc2ccc3c(cnn3CC[S+](C)(=O)[O-])c2)CC1,?,?,16µM,?,0,16µM,22µM,0,14µM
COc1ccc([C@H]2C[C@@H](O)[C@@H](O)[C@@H]2NC(=O)c2cc(C)oc2C(F)(F)F)cc1,0,0,?,0,0,-,-,-,-
